# Measurements from the supplement of paper PMC13380429.
# Legend:
# [1] = tested on: Vero E6 infected with SARS-CoV-2; assay: morphology score (similarity to uninfected cells); higher = more like uninfected cells; details: 24 h
# [2] = tested on: Vero E6 infected with SARS-CoV-2; assay: SARS-CoV-2 infection rate relative to infected DMSO; higher = more infection, active = 60 or less; details: 24 h
Compound,morphology score [1],SARS-CoV-2 infection rate [2]
Cn1ncnc1COc1nn2c(-c3cc(F)ccc3F)nnc2cc1C(C)(C)C (10 µM),0.166,96.5% (inactive)
Clc1ccccc1CN1CCc2sccc2C1 [ticlopidine] (10 µM),0.199,92.5% (inactive)
O=C(C=Cc1ccccc1)NC(NC(=S)Nc1ccc(Cl)cc1)C(Cl)(Cl)Cl (centres undefined) (10 µM),-0.143,106% (inactive)
CC(=O)N1CCN(CCOc2ccc(C3CCN(C4=Nn5c(nnc5C(F)(F)F)CC4)CC3)cc2)CC1 (0.833333 µM),0.0218,98.5% (inactive)
O=C(O)[C@H](CC(=O)N1C[C@H]2CCCC[C@H]2C1)Cc1ccccc1 [mitiglinide] (10 µM),0.0871,108% (inactive)
N#C/C(=C\c1cn(-c2ccccc2)c2ccccc12)C(=O)O (10 µM),-0.0582,99.5% (inactive)
CCCN(CCC)C(=O)C1=Cc2ccc(-c3ccc(C(=O)N4CCCC4)cc3)cc2N=C(N)C1 [motolimod] (10 µM),0.14,93% (inactive)
CC(CN(C)C)C(C)(O)Cc1ccc(Cl)cc1 (centres undefined) [clobutinol] (10 µM),0.00198,109% (inactive)
FC(F)c1nc2ccccc2n1-c1nc(N2CCOCC2)nc(N2CCOCC2)n1 (10 µM),-0.0463,108% (inactive)
CCN1/C(=C/C(C)=O)Sc2ccc(OC)cc21 (10 µM),-0.0524,108% (inactive)
Cc1cccc(/C=N/Nc2cc(N3CCOCC3)nc(OCCc3ccccn3)n2)c1 (10 µM),-0.334,43.5% (active)
C=C1CC[C@H](O)C/C1=C/C=C1\CCC[C@]2(C)[C@@H]([C@H](C)/C=C/[C@H](C)C(C)C)CC[C@@H]12 [ergocalciferol] (10 µM),0.0614,93.5% (inactive)
Cn1c(-c2ccccc2)nnc1S(C)(=O)=O (10 µM),0.268,86.5% (inactive)
O=C(O)CCCC[C@@H]1CCSS1 [thioctic-acid] (10 µM),0.0028,106% (inactive)
CCN(CC)CCCCC1CCN(CC(=O)N2c3ccccc3C(=O)Nc3cccnc32)CC1 (10 µM),0.0682,108% (inactive)
O=C1Nc2ccc(Cl)cc2[C@@](C#CC2CC2)(C(F)(F)F)O1 [efavirenz] (10 µM),0.0664,108% (inactive)
CCC(CC)Nc1cc(C)nc(Oc2c(C)cc(C)cc2C)c1C (10 µM),0.248,100% (inactive)
CC(=O)OCC1=C(C(=O)O)N2C(=O)[C@@H](NC(=O)CSc3ccncc3)[C@H]2SC1 [cephapirin] (10 µM),-0.142,93.5% (inactive)
O=C(O)C[C@H]1CC[C@H](c2ccc(NC(=O)c3nnc(Nc4ccc(F)c(F)c4)o3)cc2)CC1 (10 µM),0.115,91% (inactive)
CC(=O)N[C@H](Cc1ccc2ccccc2c1)C(=O)N[C@H](Cc1ccc(Cl)cc1)C(=O)N[C@H](Cc1cccnc1)C(=O)N[C@@H](CO)C(=O)N[C@@H](Cc1ccc(O)cc1)C(=O)N[C@H](CCCNC(N)=O)C(=O)N[C@@H](CC(C)C)C(=O)N[C@@H](CCCNC(=N)N)C(=O)N1CCC[C@H]1C(=O)N[C@H](C)C(N)=O [cetrorelix] (10 µM),0.394,79.5% (inactive)
CCCN(CCC)C(=O)Cc1c(-c2ccc(Cl)cc2)nc2ccc(Cl)cn12 [alpidem] (10 µM),0.0705,99.5% (inactive)

Compound,morphology score [1],SARS-CoV-2 infection rate [2]
Cn1cccc1/C=C1\C(=O)NC(=O)c2ccccc21 (0.833333 µM),0.0943,100% (inactive)
Cc1ccc(S(=O)(=O)Cc2nc(-c3ccc(C(=O)NCc4cccnc4)cc3)oc2C)cc1 (0.833333 µM),-0.146,93% (inactive)
C[C@H](N/C(=N/C#N)Nc1cccc2ncccc12)c1ccccc1 (10 µM),0.0952,98.5% (inactive)
CC1=C(C(=O)O)N2C(=O)[C@@H](NC(=O)[C@H](N)C3=CCC=CC3)[C@H]2SC1 [cephradine] (10 µM),0.0689,106% (inactive)
Nc1ccc(C(=O)O)cc1 [potassium-p-aminobenzoate] (10 µM),-0.112,108% (inactive)
O=C1c2c(O)cccc2Cc2cccc(O)c21 [anthralin] (10 µM),-0.0665,94% (inactive)
Cc1ccc(CNc2ncnc3ccc(-c4ccc(CO)o4)cc23)o1 (10 µM),0.497,106% (inactive)
NC(=O)c1ccc[n+]([C@@H]2O[C@H](COP(=O)([O-])OP(=O)(O)OC[C@H]3O[C@@H](n4cnc5c(N)ncnc54)[C@H](O)[C@@H]3O)[C@@H](O)[C@H]2O)c1 [nadide] (10 µM),-0.0496,94% (inactive)
O=C(O)c1ccc(OCCn2ccnc2)cc1 [dazoxiben] (10 µM),0.196,99% (inactive)
C=CC(=O)Nc1cccc(C)c1Nc1ncc2cc(-c3c(Cl)c(OC)cc(OC)c3Cl)ccc2n1 (10 µM),0.567,67% (inactive)
COc1ccc2[nH]cc(CCNC(C)=O)c2c1 [melatonin] (10 µM),0.0444,105% (inactive)
N=C(N)SCCc1c[nH]cn1 [imetit] (10 µM),0.1,106% (inactive)
Clc1ccc(COC(Cn2ccnc2)c2ccc(Cl)cc2Cl)cc1 (centres undefined) [econazole] (10 µM),-0.225,101% (inactive)
CC(C(=O)O)c1cccc(Oc2ccccc2)c1 (centres undefined) [fenoprofen] (10 µM),0.0202,108% (inactive)
N[C@H]1C[C@@H]1c1ccccc1 (racemic) [tranylcypromine] (10 µM),0.0679,114% (inactive)
Oc1c(I)cc(I)c(O)c1I [riodoxol] (10 µM),0.0583,107% (inactive)
Cc1cc(Nc2nc(N[C@@H](C)c3ccc(F)cc3)c(C#N)cc2F)n[nH]1 (10 µM),-0.0459,110% (inactive)
O=C(NCc1ccccc1)c1csc(Nc2ccncn2)n1 [thiazovivin] (0.833333 µM),0.654,99% (inactive)
Cc1nc[nH]c1CCN [4-methylhistamine] (10 µM),0.105,99.5% (inactive)
COc1cc(C(=O)NCCCCCC(=O)O)cc(OC)c1OC [capobenic-acid] (10 µM),0.0878,108% (inactive)
CC(C)c1c2cc(-c3ccnc(N[C@H]4CC[C@H](NC5CCOCC5)CC4)n3)ccc2nn1C (0.833333 µM),0.108,90.5% (inactive)

Compound,morphology score [1],SARS-CoV-2 infection rate [2]
NC1=NCC2c3ccccc3Cc3ccccc3N12 (centres undefined) [epinastine] (10 µM),0.0427,114% (inactive)
C[C@]12CC[C@H]3[C@@H](CC[C@@]45O[C@@H]4C(O)=C(C#N)C[C@]35C)[C@@H]1CC[C@@H]2O [trilostane] (10 µM),-0.0579,104% (inactive)
Cc1ncc(C)n2nc([C@@H]3C[C@H]3c3nc4c5cccnc5ccn4c3C)nc12 (10 µM),-0.0961,106% (inactive)
COc1ccc2cc(OCC3(C(=O)O)CN(C(=O)c4ccc(F)cc4)C3)ccc2c1 (10 µM),0.0418,110% (inactive)
CCN1CCN(Cc2ccc(-c3cc4c(N[C@H](C)c5ccccc5)ncnc4[nH]3)cc2)CC1 (10 µM),-0.144,124% (inactive)
CC[C@@H](C(N)=O)N1CCCC1=O [levetiracetam] (10 µM),0.0141,109% (inactive)
CCOC(=O)c1ccccc1OC(=O)CCCCCCCC(=O)Oc1ccccc1C(=O)OCC (10 µM),0.166,100% (inactive)
CN[C@@H](C)C(=O)N[C@H]1CCCC[C@H]2CC[C@@H](C(=O)N[C@@H](c3ccccc3)c3cn(CCCCc4ccc(CCCCn5cc([C@@H](NC(=O)[C@@H]6CC[C@@H]7CCCC[C@H](NC(=O)[C@H](C)NC)C(=O)N76)c6ccccc6)nn5)cc4)nn3)N2C1=O (10 µM),0.155,98% (inactive)
COc1ccc(C(Cl)=C(c2ccc(OC)cc2)c2ccc(OC)cc2)cc1 [chlorotrianisene] (10 µM),0.0843,95.5% (inactive)
Cc1ccccc1NC(=O)Nc1ccc(CC(=O)N(C)[C@@H](CC(C)C)C(=O)NCC[C@H](NC(=O)[C@@H]2CCCN2S(=O)(=O)c2cc(Cl)cc(Cl)c2)C(=O)O)cc1 (10 µM),0.157,91% (inactive)
CC/C(=C(/c1ccc(/C=C/C(=O)O)cc1)c1ccc2[nH]ncc2c1)c1ccc(F)cc1Cl (10 µM),0.0792,103% (inactive)
O=C1CN(/N=C/c2ccc([N+](=O)[O-])o2)C(=O)N1 [nitrofurantoin] (10 µM),0.168,112% (inactive)
Cc1nccn1CC1CCc2c(c3ccccc3n2C)C1=O (centres undefined) [ondansetron] (10 µM),0.253,90% (inactive)
Cn1ncc(Cl)c1-c1cc(C(=O)N[C@H](CN)Cc2ccc(F)c(F)c2)oc1Cl [uprosertib] (10 µM),0.441,96.5% (inactive)
CN1CCN(c2cc(-c3ccccc3)nc(N)n2)CC1 (10 µM),0.206,94.5% (inactive)
CCCCCCCCCCCCCC(=O)OC(C)C [isopropyl-myristate] (10 µM),0.235,95.5% (inactive)
O=C(Nc1c(-c2cccs2)nc2ccccn12)c1ccc(Cl)cc1 (10 µM),0.204,84% (inactive)
FC(F)(F)c1ccc(/C=C/c2nc(COc3ccc(CCCCn4ccnn4)cc3)co2)cc1 [mubritinib] (10 µM),-0.0917,96% (inactive)
CCOC(=O)N1c2ccc(C(F)(F)F)cc2[C@@H](N(Cc2cc(C(F)(F)F)cc(C(F)(F)F)c2)C(=O)OC)C[C@H]1CC (10 µM),0.259,93% (inactive)
O=C1Nc2cc(Cl)c(Cl)cc2N2CCNC[C@H]12 (10 µM),0.179,108% (inactive)
